Data published in the supplement of paper PMC13380429.
Unmarked numbers belong to inactive results.

System: Vero E6 infected with SARS-CoV-2
Test: inhibition of SARS-CoV-2 cytopathic effect; higher = more antiviral protection, active = above 15
Conditions: 48 h

| Compound | inhibition of SARS-CoV-2 cytopathic effect (1 nM) | inhibition of SARS-CoV-2 cytopathic effect (8.33 nM) | inhibition of SARS-CoV-2 cytopathic effect (100 nM) | inhibition of SARS-CoV-2 cytopathic effect (833.33 nM) | inhibition of SARS-CoV-2 cytopathic effect (10000 nM) |
| --- | --- | --- | --- | --- | --- |
| Cc1cc(-c2ccccc2)nnc1NCCN1CCOCC1 [minaprine] | 0.27% | 0.75% | -0.02% | 1.16% | 1.01% |
| c1cnc(N2CCN(Cc3ccc4c(c3)OCO4)CC2)nc1 [piribedil] | -0.1% | 15.4% (active) | 1.85% | -0.64% | 0.85% |
| O=c1cc(-c2ccccc2)oc2cc(O)cc(O)c12 [chrysin] | -1.5% | 0.24% | -1.23% | -7.18% | -3.61% |
| CN1CCN(C(=O)c2cc3cc(Cl)ccc3[nH]2)CC1 | -0.68% | 0.59% | -1.58% | -1.48% | -1.13% |
| CCN(CCCCOC(=O)c1ccc(OC)c(OC)c1)C(C)Cc1ccc(OC)cc1 (stereo not given) [mebeverine] | 1.37% | -1.75% | -0.83% | -1.35% | -3.11% |
| COc1ccc2c(c1)C=C1Cn3c-2c(C2CCCCC2)c2ccc(cc23)C(=O)NS(=O)(=O)N(C)CCOCCN(C)C1=O | 3.67% | 0.37% | 0.59% | 2.72% | 8.22% |
| CC(C)C(=O)OC[C@H]1O[C@@H](n2ccc(N)nc2=O)[C@](C)(F)[C@@H]1OC(=O)C(C)C [mericitabine] | -0.35% | -2.22% | 2.05% | -0.85% | 1.88% |
| CC[C@H]1CN2CC[C@H]1C[C@@H]2[C@@H](O)c1ccnc2ccc(OC)cc12 [hydroquinidine] | 2.34% | 3.2% | 0.81% | 2.84% | 1.57% |
| CCNC(=O)C#Cc1ccc2c(C(=Nc3ccc(CN(C)C)cc3)c3ccccc3)c(O)[nH]c2c1 | 0.51% | -0.81% | -4.45% | -15.2% | -20.6% |
| CC(=O)C(=Cc1cc(O)c(O)c([N+](=O)[O-])c1)C(C)=O [nitecapone] | -1.48% | 2.97% | 1.47% | -1.89% | -6.91% |
